D3 ag: activates the human D3 dopamine receptor; 410,000 tested, 0.58% active; P35462; D3R DiscoveRx beta-arrestin cells, luminescence, 90 min; max activation, %; AID 652048; in the data active = max activation above about 30%
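Agonist mode: compounds and dopamine controls were applied to plated cells for 90 min at 37 degrees C after an overnight attachment at 1500 cells/well. Luminescent read-out followed 30 - 60 minutes at room temperature with DiscoveRx detection reagent.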
D1 agonist: human D1 receptor agonism; P21728; HEK293 T-REx D1 cells, calcium flux, agonist mode; activation, % at 2 µM; 360,000 tested, 1% active; AID 504660; in the data active = activation above about 30%
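Tetracycline-induced HEK293 TREx D1 cells, force-coupled to calcium signalling, were dye-loaded with a no-wash calcium kit. Compound was pin-added after a 10 s baseline. Fluorescence was read kinetically at 1 cycle/s for 180 s, with calcium rises flagged as agonism.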
D3 antag: blocks the human D3 dopamine receptor; 360,000 tested, 2.5% active; P35462; max response, negative = inhibition, %; D3R cells, DiscoveRx beta-arrestin luminescence, antagonist mode; stronger effect = lower value; in the data active = max response below about -50%; inconclusive = no clear call, values can overlap the other calls
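Cells plated overnight at 1500 cells/well, then exposed to library compounds with dopamine controls for 90 minutes at 37 degrees C. DiscoveRx reagent added for 30–60 minutes at room temperature; luminescence read, quantitative HTS format.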
ERG-DNA inh: blocks human ERG Ets domain binding to DNA; 370,000 tested, 0.028% active; fluorescence polarization, His-ERG Ets domain / labelled DNA; AID 624246; Potency, µM (top dose mostly 76.9 µM), most hits filed as inhibitors; active = well fitted inhibition curve with a large enough effect in the polarisation, with a control signal flat; inconclusive = small, poorly fitted or top-dose-only effect, or effect the other way, or a change in a side signal; inactive = no such curve, though single readings can be large or run the other way; the % refers to the polarisation;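 also: polarization taken with two DNA probes labelled with fluorescein and Texas red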
Target sequence (P11308 whole entry, looked up, the tested form may be a part): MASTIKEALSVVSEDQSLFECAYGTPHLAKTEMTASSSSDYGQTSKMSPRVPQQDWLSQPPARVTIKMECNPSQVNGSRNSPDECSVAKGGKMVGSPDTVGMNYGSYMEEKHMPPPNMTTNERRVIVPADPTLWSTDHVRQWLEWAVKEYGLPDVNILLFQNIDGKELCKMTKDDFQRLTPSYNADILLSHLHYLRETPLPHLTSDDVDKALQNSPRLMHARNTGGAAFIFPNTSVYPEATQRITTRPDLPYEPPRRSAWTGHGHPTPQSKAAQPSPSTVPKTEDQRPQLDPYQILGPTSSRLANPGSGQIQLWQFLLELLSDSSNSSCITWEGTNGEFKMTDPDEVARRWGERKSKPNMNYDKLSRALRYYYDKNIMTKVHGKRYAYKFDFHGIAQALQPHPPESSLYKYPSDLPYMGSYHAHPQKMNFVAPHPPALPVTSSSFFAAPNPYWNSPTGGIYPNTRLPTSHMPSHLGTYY
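His-tagged ERG Ets domain (1 uM in the protein solution; 300mM KCl, 50mM Tris-HCl, 1mM EDTA, 1mM DTT, pH 7.5) received compound, then a probe mix of 5 nM fluorescein-DNA and 100nM Texas-615-DNA. Fluorescence polarization was read for both dyes.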
D1 potentiator: enhances dopamine response at the human D1 receptor. 360,000 tested, 0.036% active. potentiation, % at 10 µM. HEK293 TREx D1 cells, calcium flux, dopamine EC20 potentiation; in the data active = potentiation above about 30%
D1 antagonist: blocks dopamine activation of the human D1 receptor | HEK293 TREx D1 cells, calcium flux, dopamine EC80; stronger effect = lower value | activity change, negative = inhibition, % at 10 µM | 360,000 tested, 3.2% active | AID 504652; in the data active = activity change below about -30%
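Tetracycline-induced HEK293 T-REx cells with force-coupled D1 receptor were loaded with a no-wash calcium dye. Compound was added after a 10 s baseline and read kinetically for 180 s; EC80 dopamine was then added and calcium flux followed another 180 s.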
Each line names hits and unclear results; the compound was inactive in the other large screens; ! = a repeat was not active. A selection: hits, their analogues and other compounds. The true share with any hit is near 6.1%.

CCC(C)[C@H](NC(=O)[C@@H]1Cc2ccccc2CN1C(=O)OC(C)(C)C)C(=O)NCC1CCC(C(=O)O)CC1 (stereo not given in full)	none
COc1cc(OC)c(OC)cc1/C=C/c1nc2cc3ccccc3cc2c(=O)n1-c1ccccc1Br	D1 agonist 78 (no result: D3 antag)
COC(=O)c1c(NC(=O)CN2CCCc3ccccc32)sc(C)c1C	D3 antag -60.1
CCn1c(=O)cc(SCC(=O)NCc2cccc(Cl)c2)c2ccccc21	none (no result: D3 antag)
CC(C)CNC(=S)N(Cc1ccco1)Cc1cc2cc3c(cc2[nH]c1=O)OCCO3	none
Cc1oc2cc(O)ccc2c(=O)c1-c1ccccc1	none
O=C(Cc1ccc(Cl)cc1)N1CCC2(CC1)NCCc1[nH]cnc12	none
CCOC(=O)c1ccc(NC(=O)CCn2c(=O)c3cccn3c3ccccc32)cc1	D1 agonist 85.8 (no result: D3 antag)
COC(=O)Cc1ccc(NC(=S)NCCCO)cc1	none
CSc1ccccc1NC(=O)c1cccs1	D1 antagonist -64.7
Cc1cccc(N2CCN(CC(=O)Nc3nccs3)CC2)c1C	none
CCCCC(=O)Nc1nc2ccc3nc(C)sc3c2s1	D3 antag -79.6
CCN(CC)c1ccc(/C=C(/C#N)C(=O)NC(C)C)o1	D1 agonist 57
O=C(NCCN1CCOCC1)C(=O)c1c[nH]c2ccccc12	D1 antagonist -52
CC/C(=C(\c1ccccc1)c1ccc(OCCN(C)C)cc1)c1ccccc1	D1 agonist 87.0!, D3 antag -72.8!, ERG-DNA inh inconclusive
O=[N+]([O-])c1ccccc1S(=O)(=O)N1CCN(C2CCN(Cc3ccccc3)CC2)CC1	D3 antag -76
CCC1CN(C(=O)Nc2ccc(C)c(F)c2)c2ccccc2S1 (stereo not given)	none (no result: D3 antag)
CN1CCN(CCCNC(=O)CN2C(=O)COc3ccccc32)CC1	none
O=C(CCCc1nc2ccccc2s1)N1CCN(c2ccccc2F)CC1	none
Cc1ccc(S(=O)(=O)NNc2ccccc2)cc1	none
CCOC(=O)C1CCN(CC(O)COC(CC)c2ccccc2)CC1 (stereo not given)	none
CCN(CC)CCSc1nc2c([nH]1)c(=S)n(C)c(=O)n2C	none (no result: D1 agonist, ERG-DNA inh, D1 potentiator, D1 antagonist)
COC(=O)C1=CO[C@@H](O[C@@H]2O[C@H](CO)[C@@H](O)[C@H](O)[C@H]2O)C2C(CO)=CCC12 (stereo not given in full)	none (no result: D1 agonist, D1 potentiator, D1 antagonist)
COc1ccc(CCNC(=O)c2cc(-c3cc(Cl)ccc3O)n[nH]2)cc1OC	D1 antagonist -32
CCn1c(C)nc2cc(C(=O)N=Nc3c(O)[nH]c4c(C)cc(C)cc34)ccc21	none (no result: D3 ag, D3 antag, ERG-DNA inh)
COc1ccc(CCCNC(=O)C2(C)Cc3c(-c4ccc(NC(C)=O)cc4)ccnc3O2)cc1 (stereo not given)	D3 antag -62 (no result: D1 agonist, ERG-DNA inh, D1 potentiator, D1 antagonist)
CC1(C(=O)NCc2ccco2)Cc2c(-c3ccccc3)ccnc2O1 (stereo not given)	D3 antag -58 (no result: D1 agonist, ERG-DNA inh, D1 potentiator, D1 antagonist)
COc1ccc(Cl)cc1C(=O)OCC(=O)Nc1cccnc1Cl	none
N/C(=N\OC(=O)c1cccnc1)c1ccc(Cl)cc1Cl	D1 antagonist -33
COc1cccc(NC(=O)C(Sc2nnc(Nc3ccccc3C)s2)c2ccccc2)c1 (stereo not given)	D3 antag -54.2
O=C(N/N=C/c1ccc(N2CCOCC2)s1)c1ccc(O)cc1	none (no result: D1 agonist, ERG-DNA inh, D1 potentiator, D1 antagonist)
COc1ccc(-n2cc(C(=O)NCCc3ccc(C)cc3)c3ccccc3c2=O)cc1	D1 antagonist -39 (no result: D3 antag)
COc1ccc(C(=O)Nc2cccc(OCc3cc(=O)n4c5c(sc4n3)CCCC5)c2)cc1OC	none (no result: D3 antag)
CC(C)OCC(O)Cn1c(N2CCCC2)nc2c1c(=O)n(C)c(=O)n2C (stereo not given)	none
Cc1ccc(S(=O)(=O)N2CCC(C(=O)N3CCC(C(=O)NCC4CCCO4)CC3)CC2)cc1 (stereo not given)	none
COCCNC(=O)c1ccc(-n2c(-c3ccccc3)cc3c2CCCCC3)cc1	D1 agonist 39 (no result: D3 antag)
CC(=O)Nc1ccc(S(=O)(=O)N[C@@H](C)C(=O)OCC(=O)c2ccc(Br)s2)cc1	none (no result: D1 agonist, ERG-DNA inh, D1 potentiator, D1 antagonist)
COCC(=O)Nc1cc(=O)n(C)c(=O)n1C	none

Screening results deposited in PubChem by National Center for Advancing Translational Sciences (NCATS).
